Consider 8 compounds from PubChem BioAssay (NCI).

Common to all, as to experiment: NCI-60 one-dose screen, 48 h (100 = growth as untreated, 0 = no growth, -100 = all killed)
The test system of experiment [1] is NCI-H23 lung. The conditions noted are these: 10 µM unless noted.
In experiment [2] the test system is NCI-H226 lung. To be noted: 10 µM unless noted.
The test system of experiment [3] is NCI-H322M lung. The conditions noted are these: 10 µM unless noted.
Experiment [4] concerns HOP-62 NSCLC. To be noted: 10 µM unless noted.
In experiment [5] the test system is NCI-H460 lung. The conditions noted are these: 10 µM unless noted.
Experiment [6] has as its system HOP-92 NSCLC. To be noted: 10 µM unless noted.
Experiment [7] deals with NCI-H522 lung. The conditions noted are these: 10 µM unless noted.
The subject of experiment [8] is A549/ATCC NSCLC. To be noted: 10 µM unless noted.
Experiment [9] deals with 786-0 renal. The conditions noted are these: 10 µM unless noted.
Experiment [10] has as its system COLO 205 colon. The conditions noted are these: 10 µM unless noted.
Experiment [11] relates to DU-145 prostate. To be noted: 10 µM unless noted.
In experiment [12] the test system is K-562 leukemia. The conditions noted are these: 10 µM unless noted.
The test system of experiment [13] is MALME-3M melanoma. The conditions noted are these: 10 µM unless noted.
The test system of experiment [14] is MDA-MB-231 breast. The conditions noted are these: 10 µM unless noted.
Experiment [15] concerns RXF 393 renal. To be noted: 10 µM unless noted.
In experiment [16] the test system is SF-268 CNS. The conditions noted are these: 10 µM unless noted.
For experiment [17], the system named is SF-295 CNS. To be noted: 10 µM unless noted.
The test system of experiment [18] is SF-539 CNS. To be noted: 10 µM unless noted.
Experiment [19] deals with UACC-257 melanoma. The conditions noted are these: 10 µM.
In experiment [20] the test system is M14 melanoma. To be noted: 10 µM unless noted.

Compounds without any hit were thinned out: in the full panel of roughly 83,000, 20% have a hit.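 A percent growth of 40 corresponds to 60% growth inhibition; 0 means no net growth; -100 means all cells died. Active threshold: below 10.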 Values without a mark were called inactive. Calls of active or inactive are those of the source.

Regarding `Cc1cc(=O)n2nc(-c3cn(C)c4ccc(Cl)cc34)sc2n1`, the growth is 92.1% in [1]; 67.3% in [2]; 97.2% in experiment [3]; 85.7% in experiment [4]; 78.6% in experiment [5]; 80.1% in experiment [6]. The growth is 89.2% in [7]; 96.7% in experiment [8]; 102% in [9]; 93.7% in [10]; 90.1% in experiment [11]; 99.2% in experiment [12]. The growth in experiment [13] is 93%; in experiment [14], 82.3%; in [15], 59.5%; in experiment [16], 87%; in experiment [17], 105%; in experiment [18], 83%. Also, the growth in experiment [19] is 97%; in experiment [20] it was 92%.
In the case of `CCCC(=O)NC(c1cccnc1)c1ccc2c(C)ccnc2c1O` (stereo not given), the growth in experiment [1] is 37.8%; in experiment [2] it was 17.2%; in experiment [3] it was 27.2%; in experiment [4], 23.4%; in experiment [5], 6.08% (active); in [6] it was 47.2%. Besides, the growth in [7] was 0.954% (active); in experiment [8], 16%; in [9], 26%; in [10] it was 9.55% (active); in experiment [11], 30.1%; in experiment [12], 21.4%. Besides, the growth in [13] is 21.2%; in [14] it was 32.9%; in experiment [15], 20.4%; in [16], 21.9%; in experiment [17], 17.8%; in [18] it was 14.6%. The growth in experiment [19] was 5.9% (active); in [20], 9.45% (active).
Regarding `CN1CCN(c2nc(-c3cnc4ccccc4n3)cc3ccccc23)CC1`, the growth in experiment [1] is 90.9%; in [2], 99.9%; in experiment [3], 96.7%; in experiment [4] it was 95.9%; in experiment [5], 41.3%; in experiment [6], 17.3%. For the same compound, the growth is 86.9% in experiment [7]; 75.9% in experiment [8]; 56.4% in [9]; -65.2% (active) in experiment [10]; 77.1% in [11]; -52.1% (active) in experiment [12]. The growth is 69% in [13]; 71.4% in experiment [14]; 23.9% in [15]; 71.1% in [16]; 89.9% in [17]; 80.1% in experiment [18]. Also, the growth is 91% in experiment [19] and -80% (active) in experiment [20].
Take `C/C(=N/Nc1nc(N/N=C(/C)c2ccc([N+](=O)[O-])cc2)nc(N2CCOCC2)n1)c1ccc([N+](=O)[O-])cc1`: the growth in experiment [1] is 57.9%; in experiment [2] it was 41.9%; in [3] it was 86.7%; in experiment [4] it was 86.2%; in [5], 78.1%; in experiment [6], 64.1%. In addition, the growth is 61.7% in experiment [7]; 73.9% in experiment [8]; 66.9% in experiment [9]; 94.8% in experiment [10]; 81% in [11]; 79.7% in experiment [12]. The growth in experiment [13] is 69.4%; in experiment [14] it was 43.5%; in experiment [15], 69.2%; in experiment [16], 96%; in experiment [17], 66.5%; in experiment [18] it was 15.5%. Moreover, the growth in experiment [19] was 99.2%; in experiment [20], 74.5%.
Regarding `O=C1[C@H]2Cc3c([nH]c4ccccc34)[C@@H](c3ccc(Cl)cc3)N2C(=O)CN1C1CCN(Cc2c(Cl)cccc2Cl)CC1`, the growth in experiment [1] was 27.7%; in [2] it was 81.6%; in [3], 103%; in experiment [4] it was 84.9%; in experiment [5], 86%; in experiment [6] it was 21.5%. The growth in experiment [7] is 74.6%; in experiment [8], 87.6%; in [9], -64% (active); in [10] it was 103%; in experiment [11], 90.4%; in experiment [12] it was 81.6%. The growth in [13] was 65.8%; in experiment [14], 53%; in experiment [15] it was 109%; in [16], 85.6%; in [17], 73%; in [18], 77.7%. Also, the growth in experiment [19] was 102%; in experiment [20], 84.5%.
With `NNC(=O)c1sc2nc(-c3cnccn3)cc(-c3cccs3)c2c1N`, the growth was 98.6% in [1]; 89.7% in experiment [2]; 74.4% in experiment [3]; 91.6% in experiment [4]; 103% in [5]; 101% in experiment [6]. Also, the growth in experiment [7] is 101%; in experiment [8] it was 102%; in [9] it was 108%; in experiment [10] it was 102%; in experiment [11] it was 104%; in [12], 95.5%. Also, the growth in [13] was 95.6%; in [14], 79%; in [15], 102%; in [16], 93.5%; in [17] it was 104%; in experiment [18], 94.9%. Further, the growth is 115% in experiment [19] and 105% in experiment [20].
Turning to `O=C(c1ccc(O)cc1)[C@@H]1[C@@H]2CCCN2[C@@]2(C(=O)N(C(=O)c3ccc(F)cc3)c3ccccc32)[C@H]1c1ccc(F)cc1`, the growth in experiment [1] is 98.5%; in [2], 94.3%; in experiment [3], 98.6%; in [4] it was 97.4%; in [5], 99.6%; in [6], 67%. Further, the growth was 93.7% in experiment [7]; 96.6% in experiment [8]; 100% in experiment [9]; 105% in [10]; 102% in experiment [11]; 75.7% in [12]. In addition, the growth is 84.2% in experiment [13]; 82.5% in experiment [14]; 105% in [15]; 89.9% in [16]; 96.2% in [17]; 85.4% in experiment [18]. Also, the growth was 103% in experiment [19] and 95.1% in experiment [20].
Take `C/C(=N\NC(=S)Nc1ccc(Br)cc1)c1cc2ccccc2oc1=O`: the growth in experiment [1] was 34.1%; in [2], -17.8% (active); in experiment [3] it was 37.4%; in experiment [4] it was 30.5%; in experiment [5], 3.8% (active); in experiment [6], 29.1%. The growth in [7] was -14.4% (active); in experiment [8], 27.3%; in [9], 5.25% (active); in [10] it was 71.1%; in experiment [11], 29.4%; in [12], 9.69% (active). Also, the growth is 24% in experiment [13]; 23.2% in experiment [14]; -24.2% (active) in experiment [15]; 14.5% in experiment [16]; 32.1% in [17]; 20.9% in experiment [18]. Besides, the growth in experiment [19] was 10.1%; in [20] it was -28.8% (active).
